Test results published in PubChem BioAssay (NCI).
Values joined by “and” are separate entries in the source; they are usually repeats but may differ in a detail not shown here. Equal entries are not always repeated. About 83,000 compounds went through this panel and 20% of them were active in at least one assay; those are over-represented in the sample as a whole.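 Testing used 96-well plates and a 48-hour single-concentration exposure. Example: -40 means 40% of the starting cells died.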 Active and inactive are the calls of the source. How the source made its calls: active means growth percent below 10; inactive means the rest.

Assays:
Experiment in all cases: NCI-60 one-dose screen, 48 h (100 = growth as untreated, 0 = no growth, -100 = all killed)
Conditions in all cases: 10 µM unless noted
NCI-H23 lung = tested on: NCI-H23 lung
NCI-H226 lung = tested on: NCI-H226 lung
NCI-H322M lung = tested on: NCI-H322M lung
HOP-62 NSCLC = tested on: HOP-62 NSCLC
NCI-H460 lung = tested on: NCI-H460 lung
HOP-92 NSCLC = tested on: HOP-92 NSCLC
NCI-H522 lung = tested on: NCI-H522 lung
A549/ATCC NSCLC = tested on: A549/ATCC NSCLC
786-0 renal = tested on: 786-0 renal
COLO 205 colon = tested on: COLO 205 colon

Row | SMILES | growth (NCI-H23 lung) | growth (NCI-H226 lung) | growth (NCI-H322M lung) | growth (HOP-62 NSCLC) | growth (NCI-H460 lung) | growth (HOP-92 NSCLC) | growth (NCI-H522 lung) | growth (A549/ATCC NSCLC) | growth (786-0 renal) | growth (COLO 205 colon)
1 | CCCCCCCCCCCCCCCCCCn1cc(COc2ccc(C=O)cc2)nn1 | 90.4% (inactive) | 102% (inactive) | 108% (inactive) | 104% (inactive) | 102% (inactive) | 135% (inactive) | 89% (inactive) | 91.2% (inactive) | 94.9% (inactive) | 113% (inactive)
2 | Cc1ccc(/C=C(\C#N)c2cc3ccccc3[nH]2)cc1 | 66% (inactive) | 95.3% (inactive) | 87.7% (inactive) | 49.5% (inactive) | 30.6% (inactive) | 51.1% (inactive) | 13.7% (inactive) | 49% (inactive) | 72.7% (inactive) | 32.4% (inactive)
3 | Cc1cnc(C(=O)NNc2nc3sc4c(c3c(=O)[nH]2)C(C)CCC4)cn1 (stereo not given) | 22.9% (inactive) | -8.7% (active) | 25.3% (inactive) | 8.82% (active) | 5.04% (active) | 43.6% (inactive) | 26.1% (inactive) | 12.3% (inactive) | 11.2% (inactive) | 11.2% (inactive)
4 | O=C1OCC2=C1C(c1cccc([N+](=O)[O-])c1)c1cc3c(cc1N2CCO)CCC3 (stereo not given) | 23.2% (inactive) | 38.2% (inactive) | 37.2% (inactive) | 31.3% (inactive) | 3.63% (active) | 51.4% (inactive) | -4.9% (active) | 11.7% (inactive) | 25.2% (inactive) | -27.1% (active)
5 | C[C@@H]1CC[C@@H]2[C@@H]1[C@H](OC(=O)/C=C/c1ccccc1)[C@]1(c3ccccc3)C[C@@H](NC(=O)CO)[C@@]2(C)O1 | 97.7% (inactive) | 88.8% (inactive) | 98.2% (inactive) | 96.8% (inactive) | 105% (inactive) | 65.5% (inactive) | 82.3% (inactive) | 95% (inactive) | 101% (inactive) | 99.7% (inactive)
6 | Cn1cc(-c2nonc2-c2cn(C)c3ccc(Br)cc23)c2ccccc21 | 56.4% (inactive) | 71.3% (inactive) | 64% (inactive) | 25.8% (inactive) | 12.9% (inactive) | 44.4% (inactive) | 8.18% (active) | 40.1% (inactive) | 33.3% (inactive) | 29.6% (inactive)
7 | C=C(C)[C@@H]1CC[C@]2(C)[C@H](CC(=O)N[C@H]3[C@@H]4C[C@](C)(C(=O)OC)CC[C@]4(C)CC[C@]32C)[C@@]1(C)CCC#N | 92.7% (inactive) | 78.1% (inactive) | 103% (inactive) | 110% (inactive) | 96.8% (inactive) | 69.3% (inactive) | 71.3% (inactive) | 94.2% (inactive) | 107% (inactive) | 86.9% (inactive)
8 | COC(=O)c1nc(-c2ccccc2)oc1S(=O)(=O)N(C)CCO | 90.9% (inactive) | 90.8% (inactive) | 94.6% (inactive) | 103% (inactive) | 105% (inactive) | 41.7% (inactive) | 32.7% (inactive) | 91.2% (inactive) | 57.9% (inactive) | 48% (inactive)
9 | CN(Cc1ccccc1)c1nc(Cl)c(C2CC(c3ccc(F)cc3)=NN2C=O)s1 (stereo not given) | 84.2% (inactive) | 95.9% (inactive) | 93.1% (inactive) | 107% (inactive) | 96.9% (inactive) | 89.5% (inactive) | 83.3% (inactive) | 94.6% (inactive) | 93.9% (inactive) | 99.7% (inactive)
10 | N#C/C(=C\c1ccccc1Cl)c1cc2ccccc2[nH]1 | 82.8% (inactive) | 75.2% (inactive) | 89.5% (inactive) | 65.3% (inactive) | 90.5% (inactive) | 37.3% (inactive) | 82.5% (inactive) | 90.5% (inactive) | 99.6% (inactive) | 105% (inactive)
11 | O=C(Nc1ccc2ccccc2c1)c1cc2ccccc2cc1O | 81.5% (inactive) | 91.6% (inactive) | 75.7% (inactive) | 98.8% (inactive) | 85.4% (inactive) | 63.7% (inactive) | 62.6% (inactive) | 84.6% (inactive) | 85.6% (inactive) | 110% (inactive)
12 | O=C(NCc1cccnc1)/C(=C\c1ccc(Br)cc1)S(=O)(=O)c1ccccc1 | -43.7% (active) | 7.52% (active) | 1.87% (active) | -34.1% (active) | -30.5% (active) | -2.35% (active) | -71.2% (active) | -3.53% (active) | -67.7% (active) | -84.2% (active)
13 | O=C1C(N2CCOCC2)=C(I)C(=O)c2ncccc21 | 58.1% (inactive) | 84.8% (inactive) | 99.1% (inactive) | 55.8% (inactive) | 58.8% (inactive) | 123% (inactive) | 36.5% (inactive) | 85.8% (inactive) | 90% (inactive) | 102% (inactive)
14 | CCCCCCNC(=O)Oc1ccc(/C(=C(/CC)Cc2ccccc2)c2ccc(OCCCN(C)C)cc2)cc1 | 79% (inactive) | 95.5% (inactive) | 89.3% (inactive) | 83.2% (inactive) | 40.2% (inactive) | 54.3% (inactive) | 89% (inactive) | 71.6% (inactive) | 68.8% (inactive) | 65.6% (inactive)
15 | O=C(CCN1CCOCC1)Nc1cccc(-n2cc(-c3ccncc3)c(-c3ccc(Cl)c(O)c3)n2)c1 | 51.7% (inactive) | 71% (inactive) | 60.4% (inactive) | 28% (inactive) | 17.8% (inactive) | 23.7% (inactive) | 5.83% (active) | 35.8% (inactive) | 11.7% (inactive) | 0.424% (active)
16 | Nc1ncnc2c1C(c1ccc([N+](=O)[O-])cc1)c1sc3c(F)cccc3c1O2 (stereo not given) | 86.8% (inactive) | 62.9% (inactive) | 93.6% (inactive) | 116% (inactive) | 89.4% (inactive) | 107% (inactive) | 84.3% (inactive) | 99.9% (inactive) | 103% (inactive) | 109% (inactive)
17 | O=C(Nc1ncc(Cc2cccc(C(F)(F)F)c2)s1)c1ccc(-n2cnnn2)cc1 | 55% (inactive) | 69.3% (inactive) | 86.1% (inactive) | 104% (inactive) | 30.5% (inactive) | 86.2% (inactive) | 54.5% (inactive) | 34.4% (inactive) | 66.1% (inactive) | 121% (inactive)
18 | Cc1cccc(-c2nnc(SCC(=O)Nc3ncc(Cc4ccccc4)s3)n2N2C(=O)CSC2=S)c1 | 36.7% (inactive) | 31.5% (inactive) | 40.1% (inactive) | 30.3% (inactive) | 20% (inactive) | 8.49% (active) | 34.5% (inactive) | 7.99% (active) | 29.8% (inactive) | 66.6% (inactive)
19 | C=C(CN1CC=CCC1)[C@@H]1CC[C@]2(COC(C)=O)CC[C@]3(C)[C@H](CC[C@@H]4[C@@]5(C)CC[C@H](O)C(C)(C)[C@@H]5CC[C@]43C)[C@@H]12 | 102% (inactive) | 92.5% (inactive) | 114% (inactive) | 107% (inactive) | 96.3% (inactive) | 92.7% (inactive) | 95% (inactive) | 95.3% (inactive) | 103% (inactive) | 105% (inactive)
20 | COc1c(NC=O)c2c(c([N+](=O)[O-])c1OC)C(=O)OC2 | 113% (inactive) and 97.9% (inactive) | 110% (inactive) and 103% (inactive) | 98.1% (inactive) | 99.2% (inactive) and 104% (inactive) | 115% (inactive) and 99.9% (inactive) | 103% (inactive) and 92.8% (inactive) | 98.7% (inactive) and 112% (inactive) | 95.8% (inactive) and 101% (inactive) | 106% (inactive) | 108% (inactive) and 114% (inactive)
21 | Cc1cccc(Cc2cnc(NC(=O)CCCOc3ccc(Cl)cc3)s2)c1 | 54% (inactive) | 53.8% (inactive) | 44.7% (inactive) | 28.7% (inactive) | 9.65% (active) | 52.2% (inactive) | 42.5% (inactive) | 10.7% (inactive) | 11% (inactive) | 15.2% (inactive)
22 | COc1ccc(/C=C/C(=O)c2cc3c(N)c(C(=O)Nc4ccccc4)sc3nc2C)cc1 | 28.8% (inactive) | 42.7% (inactive) | 35.9% (inactive) | 32.9% (inactive) | -1.05% (active) | 40.6% (inactive) | -17.9% (active) | 16.8% (inactive) | 20.2% (inactive) | -17.4% (active)
23 | COc1ccc2c(c1)CCNC21C(=O)Nc2c(Br)cc(Br)cc21 (stereo not given) | 98.4% (inactive) | 101% (inactive) | 90.3% (inactive) | 86.1% (inactive) | 101% (inactive) | 93.2% (inactive) | 91.6% (inactive) | 99.2% (inactive) | 94.8% (inactive) | 112% (inactive)
24 | O=C(Nc1ccc(Cl)c(Cl)c1)Nc1ccc(Cl)c(Cl)c1 | -36.5% (active) and 4.84% (active) | 23.7% (inactive) | -93.6% (active) and 19.2% (inactive) | -83.4% (active) and 40.8% (inactive) | -63.6% (active) and 4.34% (active) | -86.2% (active) and -5.71% (active) | -83.9% (active) and 6.21% (active) | -63% (active) and 17.6% (inactive) | -63.1% (active) and 20.4% (inactive) | -86.9% (active) and 17.1% (inactive)
25 | COc1ccc(NC(=O)Nc2ccccc2CNc2nc(Nc3ccc(OCCN4CCCC4)cc3)ncc2Cl)cc1 | 43.1% (inactive) | 76.1% (inactive) | 36.5% (inactive) | 6.02% (active) | -70.9% (active) | 4.83% (active) | -3.26% (active) | 18.4% (inactive) | -84% (active) | 1.65% (active)
